Results from PubChem BioAssay.
The source made the active and inactive calls.

Key:
[1] = tested on: Human papillomavirus type 1a protein E7 (residues 44-93); test: HPV1a E7 fragment binders on microarrays, primary screen, biochemical, small-molecule microarray, residues 44-93, 635 nm fluorescence (AID 1108); conditions: small-molecule microarray binding, fluorescence 635 nm; higher = more signal;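 further: E7 fragment applied at 1 µg/mL in TBST for 1 h at 4 C; score combines spot fluorescence with its signal to noise ratio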
[2] = modulators of HCV replicon luciferase signal, primary screen, HCV replication inhibitor project, Huh7 cells, luciferase reporter (AID 1109); conditions: 48 h, higher = more signal;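 further: huh7 hepatoma cells harbouring a luciferase neomycin HCV replicon reporter; luciferase luminescence as measure of HCV replicon replication; test concentration not given here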
[3] = biological target: Left-right determination factor 2 (Homo sapiens) (UniProt O00292); test: LEFTY2 binders on small-molecule microarrays, primary screen, biochemical, small-molecule microarray, 635 nm fluorescence scan (AID 1110); conditions: LEFTY2 binding, higher = more signal
Chain of Left-right determination factor 2 (Homo sapiens) (O00292 whole entry, looked up): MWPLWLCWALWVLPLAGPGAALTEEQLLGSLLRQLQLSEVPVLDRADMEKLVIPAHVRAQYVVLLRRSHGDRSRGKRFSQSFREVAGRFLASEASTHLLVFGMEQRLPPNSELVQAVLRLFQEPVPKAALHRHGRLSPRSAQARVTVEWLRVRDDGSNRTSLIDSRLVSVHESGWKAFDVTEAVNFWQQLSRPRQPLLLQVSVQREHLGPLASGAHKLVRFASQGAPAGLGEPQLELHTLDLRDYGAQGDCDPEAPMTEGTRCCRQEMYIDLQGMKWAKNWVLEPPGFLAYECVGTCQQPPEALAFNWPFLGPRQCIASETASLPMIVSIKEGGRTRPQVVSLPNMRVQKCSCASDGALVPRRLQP

[4] = biological target: Calmodulin-1 (Homo sapiens) (UniProt P0DP23); test: CALM1 binders on microarrays, EGTA buffer, profiling panel, biochemical, small-molecule microarray, Cy5-labelled CALM1 (AID 1111); conditions: Cy5-CALM1 binding fluorescence, higher = more signal;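 further: labelled calmodulin applied in Tris saline Tween buffer holding calcium plus EGTA and DTT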
[5] = biological target: Calmodulin-1 (Homo sapiens) (UniProt P0DP23); test: calcium-bound CALM1 binders on microarrays, profiling panel, artefact control for SMM control-protein annotation, biochemical, small-molecule microarray, Cy5-labelled CALM1, plus calcium (AID 1112); conditions: Cy5-CALM1 binding fluorescence, higher = more signal;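 further: score merges spot fluorescence with signal to noise from triplicate slides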
[6] = small-molecule microarray binders of probe aWnt5a, primary screen, biochemical, biotinylated probe, 635/667 nm fluorescence (AID 1113); conditions: higher = more signal;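 further: score merges 667 nm fluorescence intensity with signal-to-noise per printed feature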
[7] = small-molecule microarray binders of probe aShh, primary screen, biochemical, biotinylated probe, 635/667 nm fluorescence (AID 1114); conditions: higher = more signal;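 further: probe is biotin-labelled aShh protein from a stem cell growth factor screen; measures binding of labelled protein to compounds printed on the slide; score merges feature fluorescence at 667 nm with signal-to-noise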
[8] = small-molecule microarray binders of probe aNog, primary screen, biochemical, biotinylated probe, 635/667 nm fluorescence (AID 1115); conditions: higher = more signal;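 further: probe is biotinylated aNog protein used at 0.15 µg/mL for 1 h at 4 C; z-score combines 667 nm fluorescence of each spot with its signal to noise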
[9] = biological target: Torsin-1A-interacting protein 1 (Homo sapiens) (UniProt Q5JTV8); test: LAP1 binders from COS7 cell lysate, primary screen, small-molecule microarray, 635/667 nm fluorescence (AID 1116); conditions: COS7-hLAP1 lysate binding, 635 nm fluorescence, higher = more signal
Chain of Torsin-1A-interacting protein 1 (Homo sapiens) (Q5JTV8 whole entry, looked up): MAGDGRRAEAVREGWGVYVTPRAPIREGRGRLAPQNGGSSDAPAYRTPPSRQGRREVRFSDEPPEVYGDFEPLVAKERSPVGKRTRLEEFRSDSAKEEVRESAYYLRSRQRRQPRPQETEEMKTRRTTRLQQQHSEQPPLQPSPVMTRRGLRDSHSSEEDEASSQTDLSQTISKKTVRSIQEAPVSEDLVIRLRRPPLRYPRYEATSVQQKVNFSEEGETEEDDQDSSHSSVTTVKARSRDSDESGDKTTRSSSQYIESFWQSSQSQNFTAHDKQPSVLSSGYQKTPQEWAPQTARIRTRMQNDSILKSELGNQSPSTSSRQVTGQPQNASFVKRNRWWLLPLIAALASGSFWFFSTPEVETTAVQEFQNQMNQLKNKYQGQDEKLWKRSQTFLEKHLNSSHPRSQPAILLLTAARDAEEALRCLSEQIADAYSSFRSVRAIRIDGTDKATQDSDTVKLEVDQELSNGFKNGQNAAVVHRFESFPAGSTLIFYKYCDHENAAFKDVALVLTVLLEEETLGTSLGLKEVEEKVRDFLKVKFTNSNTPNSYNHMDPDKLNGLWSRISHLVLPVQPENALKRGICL

[10] = biological target: Alpha-bungarotoxin (Bungarus multicinctus) (UniProt P60615); test: alpha-bungarotoxin binders on microarray, profiling panel, artefact control for SMM control protein annotation, biochemical, small-molecule microarray, Alexa647 label, 635/667 nm fluorescence (AID 1117); conditions: alpha-BTX-A647 binding fluorescence, higher = more signal
Chain of Alpha-bungarotoxin (Bungarus multicinctus) (P60615 whole entry, looked up): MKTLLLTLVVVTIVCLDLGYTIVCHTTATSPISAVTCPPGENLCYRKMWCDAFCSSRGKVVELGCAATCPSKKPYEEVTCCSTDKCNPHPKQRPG

Albumin (Bos taurus) = Albumin (Bos taurus) (UniProt P02769); test: bovine serum albumin binders on microarray, profiling panel, artefact control for SMM control protein annotation, biochemical, small-molecule microarray, Alexa647 label, 635/667 nm fluorescence (AID 1118); conditions: BSA-A647 binding, fluorescence 635 nm, higher = more signal;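 further: score merges 667 nm emission intensity and signal-to-noise per printed compound spot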
Chain of Albumin (Bos taurus) (P02769 whole entry, looked up): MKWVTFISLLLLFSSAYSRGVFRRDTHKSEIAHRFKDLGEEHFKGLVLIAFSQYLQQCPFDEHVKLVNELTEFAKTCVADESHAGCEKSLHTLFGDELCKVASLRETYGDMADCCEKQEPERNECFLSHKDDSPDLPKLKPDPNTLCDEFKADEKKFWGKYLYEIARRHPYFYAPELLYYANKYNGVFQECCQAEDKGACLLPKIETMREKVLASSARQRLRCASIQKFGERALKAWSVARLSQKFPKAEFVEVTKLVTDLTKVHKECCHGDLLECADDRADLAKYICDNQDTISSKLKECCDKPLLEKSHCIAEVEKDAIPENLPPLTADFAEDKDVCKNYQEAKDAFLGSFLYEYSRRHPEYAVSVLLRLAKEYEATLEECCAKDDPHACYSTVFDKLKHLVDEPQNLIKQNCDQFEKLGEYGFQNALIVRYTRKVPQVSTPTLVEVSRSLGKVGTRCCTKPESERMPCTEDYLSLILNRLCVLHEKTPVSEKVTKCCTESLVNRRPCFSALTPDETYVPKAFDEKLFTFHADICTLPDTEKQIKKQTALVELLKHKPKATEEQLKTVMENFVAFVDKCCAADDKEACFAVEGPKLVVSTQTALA

[11] = small-molecule microarray binders of probe aXIP, primary screen, biochemical, NeuroSMM set, 635/667 nm fluorescence (AID 1119); conditions: higher = more signal, called active from +8 up or from −8 down;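 further: probe is the protein aXip251-270 applied at 1 µg/mL to compound-printed slides; binding of probe to printed compounds measured as 667 nm fluorescence plus signal to noise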
[12] = small-molecule binders of probe aNOTCH3, primary screen, biochemical, small-molecule microarray, 635/667 nm fluorescence (AID 1120); conditions: higher = more signal;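 further: probe is a biotin-tagged antibody raised against NOTCH3 rather than NOTCH3 protein; score merges spot fluorescence near 667 nm with spot signal to noise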
[13] = small-molecule binders of probe aNOTCH2, primary screen, biochemical, small-molecule microarray, 635/667 nm fluorescence (AID 1121); conditions: higher = more signal;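 further: score merges feature fluorescence read at 667 nm with its signal to noise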
[14] = biological target: Carbonic anhydrase 2 (Homo sapiens) (UniProt P00918); test: CAII small-molecule binders, profiling panel, biochemical, small-molecule microarray, Alexa647-labelled CAII (AID 1122); conditions: CAII-A647 binding fluorescence, higher = more signal
[15] = COS7 lysate on small-molecule microarray, probe aHis, 635 nm (AID 1123); conditions: COS7 cell lysate, fluorescence, higher = more signal;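 further: z-score combines 667nm fluorescence intensity with signal-to-noise per printed compound spot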
[16] = compound binding in COS7 lysate, probe aLAP1, primary screen, cell lysate, small-molecule microarray (AID 1124); conditions: probe aLAP1, fluorescence, higher = more signal;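 further: lysate comes from COS7 cells expressing LAP1 and is applied at 0.3 µg/mL; score merges spot fluorescence near 667 nm with signal-to-noise over triplicate slides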
Sam68 (KHDRBS1) = test: Sam68 small-molecule binders, primary screen, biochemical, small-molecule microarray, 635 nm fluorescence (AID 1125); conditions: small-molecule microarray binding, higher = more signal;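 further: score merges 667 nm channel intensity with signal to noise over triplicate slides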
[17] = tested on: Chordin-like protein 2 (CHRDL2); test: CHRDL2 small-molecule binders, primary screen, biochemical, small-molecule microarray, 635 nm fluorescence (AID 1126); conditions: small-molecule microarray binding, fluorescence 635 nm; higher = more signal;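 further: printed compound slides probed with Chrdl2 protein at 4 µg/mL for 1 h at 4 C; score merges 667 nm emission intensity with signal to noise over three replicate slides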
[18] = biological target: Concanavalin-A (Canavalia ensiformis) (UniProt P02866); test: ConA small-molecule binders, primary screen, artefact control for SMM control protein annotation, biochemical, small-molecule microarray, Alexa647 label, 635 nm (AID 1127); conditions: ConA-A647 binding fluorescence, higher = more signal;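 further: z combines 667 nm emission intensity with signal-to-noise across three replicate slides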
Chain of Concanavalin-A (Canavalia ensiformis) (P02866 whole entry, looked up): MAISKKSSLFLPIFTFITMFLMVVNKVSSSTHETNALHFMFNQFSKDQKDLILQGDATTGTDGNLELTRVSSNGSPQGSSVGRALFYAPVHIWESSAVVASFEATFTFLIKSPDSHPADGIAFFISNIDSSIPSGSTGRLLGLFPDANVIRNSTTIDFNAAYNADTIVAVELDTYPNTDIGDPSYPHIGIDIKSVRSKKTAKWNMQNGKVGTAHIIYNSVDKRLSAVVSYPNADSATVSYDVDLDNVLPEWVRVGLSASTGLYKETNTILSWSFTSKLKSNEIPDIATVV

| SMILES | composite z-score [1] | z-score [2] | composite z-score [3] | composite z-score [4] | composite z-score [5] | composite z-score [6] | composite z-score [7] | composite z-score [8] | composite z-score [9] | composite z-score [10] | composite z-score (Albumin (Bos taurus)) | composite Z-score [11] | composite z-score [12] | composite z-score [13] | composite z-score [14] | composite z-score [15] | composite z-score [16] | composite z-score (Sam68 (KHDRBS1)) | composite z-score [17] | composite z-score [18] |
| --- | --- | --- | --- | --- | --- | --- | --- | --- | --- | --- | --- | --- | --- | --- | --- | --- | --- | --- | --- | --- |
| CC(C)NC(=O)[C@@]1(C)c2ccccc2C(=O)N(Cc2cc(F)cc(C(F)(F)F)c2)[C@H]1c1ccc(CO)cc1 | 1.3 | 0.0589 | -0.0164 | 0.304 | 0.418 | -0.0165 | -0.121 | -0.347 | 0.363 | 1.16 | 0.293 | 0.74 (inactive) | 0.191 | -0.102 | 0.645 | 1.03 | 0.433 | 1.23 | 0.153 | 0.674 |
| COc1ccc(O[C@@H]2[C@H](O)CO[C@H]2C=CC#Cc2ccccc2)cc1 | -0.289 | -0.0351 | 0.347 | -0.414 | -0.789 | -0.1 | -0.138 | -0.234 | 0.17 | -0.891 | -0.0002 | 0.497 (inactive) | -0.166 | -0.171 | 0.177 | 0.297 | 0.0594 | -0.016 | 0.229 | -0.301 |
| CCCC[C@@H]1C[C@H]1[C@@H](NS(=O)(=O)c1cccc2cccnc12)c1ccc(-c2ccccc2)cc1 | 0.97 | -0.122 | -0.732 | 0.691 | 1.23 | 0.138 | -0.01 | 1.31 | 0.0258 | 0.231 | 0.41 | -0.325 (inactive) | 0.106 | -0.0817 | 0.529 | 0.92 | -0.222 | -0.0217 | -1 | 0.119 |
| CS(=O)(=O)CCOC(=O)C1=CC(CCCO)=CC(c2cccs2)N(Cc2cccc(OC(F)(F)F)c2)C=C1C(=O)OCCS(C)(=O)=O (stereo not given) | 0.729 | -2.77 | -0.224 | 2.31 | 1.36 | 0.055 | 0.261 | -0.0554 | 1.88 | 1.6 | 1.03 | 0.0987 (inactive) | 0.106 | -0.0358 | 0.809 | 1.1 | 0.678 | 1.18 | -0.607 | 1.16 |
| COc1ccc(O[C@H]2C=C[C@@H](c3ccccc3)O[C@@H]2COC(=O)CCC(C)=NO[C@H](C)c2cn([C@@H]3COC[C@H]3O)nn2)cc1 | 0.765 | -2.82 | 0.51 | -0.121 | -0.686 | -0.119 | 0.0062 | -0.185 | 0.68 | 1.19 | 0.454 | 0.362 (inactive) | -0.015 | -0.211 | -0.106 | -0.208 | 0.263 | 0.771 | 0.656 | 0.427 |
| [N-]=[N+]=NCc1ccccc1[C@@H]1OC(c2ccc(OCCCO)cc2)=N[C@]1(Cc1ccccc1)C(=O)N1CCOCC1 | 0.0452 | -2.03 | 0.343 | 1.93 | 1.05 | 0.141 | 0.26 | 1.9 | 3.31 | 1.62 | 0.923 | 0.0976 (inactive) | 0.387 | 0.34 | 0.514 | 3.06 | 0.827 | 1.32 | 0.766 | 1.16 |
| C#CCCCON=C1C[C@@H](O)[C@@H](O)[C@@H]2[C@@H]3C(=O)N(Cc4ccccc4)C(=O)[C@@H]3CC[C@H]12 | 0.154 | -1.08 | 0.451 | -0.0441 | -0.273 | -0.154 | -0.138 | -0.0245 | 0.28 | 0.234 | 0.344 | 0.497 (inactive) | -0.056 | -0.2 | -0.009 | 0.363 | -0.316 | -0.0716 | 0.477 | 0.372 |
| CC(C)=CCCC(C)=CCON=C1C[C@@H](O)[C@@H](O)[C@@H]2[C@@H]3C(=O)N(C[C@@H]4CCCO4)C(=O)[C@@H]3CC[C@@H]12 | 1.38 | 0.398 | 0.763 | -0.599 | -1.4 | -0.104 | -0.243 | -0.319 | 0.101 | 0.488 | -0.506 | 2.86 (inactive) | -0.0328 | -0.0907 | 0.452 | 0.877 | -0.108 | 1.3 | 1.39 | 0.296 |
| O=C(NN=C1C[C@@H](O)[C@@H](O)[C@@H]2[C@@H]3C(=O)N(c4cccc(Oc5ccccc5)c4)C(=O)[C@@H]3CC[C@H]12)OCc1ccccc1 | -0.142 | -0.597 | 0.0075 | 0.0088 | -0.312 | -0.0664 | 0.3 | 0.116 | -0.0681 | 1.05 | 0.724 | -0.558 (inactive) | -0.0204 | -0.204 | -0.0039 | 1.82 | 0.122 | -0.406 | 0.0071 | 0.186 |
| CCc1cc2c(nc1CC)CCN(CCC(C)=NOC[C@@H](O)COCc1ccco1)C2 | -1.51 | -1.59 | 1.48 | -0.729 | -1.77 | 0.0663 | 0.547 | -0.0965 | 1.11 | 0.64 | -0.576 | -0.206 (inactive) | 1.03 | 0.31 | 0.193 | -0.988 | 0.377 | 0.226 | 1.57 | 0.212 |
| c1ccc(C2NCCc3c2[nH]c2ccccc32)cc1 (stereo not given) | -0.571 | -3.13 | 0.106 | -0.387 | -0.951 | -0.124 | -0.147 | 0.183 | 0.446 | 0.128 | 0.0809 | -0.0389 (inactive) | 0.0876 | -0.053 | 0.743 | -0.0295 | -0.0502 | -0.409 | 0.195 | -0.082 |
| COC(=O)[C@@H]1CC[C@H](C)[C@@H](c2ccc(C)cc2)N1C(=O)c1ccc(C=NOC(C)CN2CCCCc3nc(C)c(C)cc32)cc1 (stereo not given in full) | -0.278 | -3.62 | 0.359 | -0.0385 | 0.076 | 0.0437 | 0.0893 | 0.0274 | 0.652 | 0.709 | 0.594 | -0.317 (inactive) | 0.0916 | -0.0707 | -0.0862 | 0.125 | 0.388 | 0.0689 | 0.62 | 0.951 |
